# Experimental data taken from PubChem BioAssay (NCATS).
# Active and inactive are the calls of the source. The call rests on the fitted dose curve; in most records, active means well fitted curve in the direction sought with a large enough effect; inconclusive means small, poorly fitted or top-dose-only effect, or another doubt; inactive means no such curve, though single readings can be large or run the other way.
# Target: Alpha-galactosidase (Coffea arabica) (UniProt Q42656)
# Assay: Counterscreen for Glucocerebrosidase Inhibitors: qHTS Assay for Coffee Bean alpha-Galactosidase at pH 4.5 (AID 957);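 further: plate controls were enzyme alone for no effect and no enzyme for full effect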
# Conditions: purified coffee bean alpha-galactosidase, fluorogenic substrate; series mostly up to 76.9 µM; activity change, negative = inhibition: at the top concentration
# Description: NIH Chemical Genomics Center [NCGC]
# NIH Molecular Libraries Screening Centers Network [MLSCN]
# PI Name: Zheng, Wei [NIH]
# Alpha-galactosidase is a homodimeric glycoprotein that hydrolyzes the terminal alpha-galactosyl moieties from glycolipids and glycoproteins. Deficiency of this enzyme results in Fabry Disease with progressive accumulation of globotriaosylceramide and other glycosphingolipids in vascular endothelial cells that causes renal failure, myocardial infarction and stroke, and premature death in patients. It has reported that the improper folding and trafficking of alpha-galactosidase resulted from the genetic mutations may account for a significant numbers of Fabry patients. […] We optimized this coffee bean alpha-galactosidase assay in 1536-well plate format as a counter-screen assay for identifying the selective small molecule inhibitors of other lysosomal enzymes.
# NCGC Assay Protocol Summary:
# This is a fluorogenic enzyme assay with 4-Methylumbelliferyl alpha-D-galactopyranoside as the substrate and green coffee bean […] (from Sigma-Aldrich) as the enzyme preparation. Upon the hydrolysis of this fluorogenic substrate, the resulting product, […]. 4-Methyllumbelliferone, can be excited at 365 nm and emits at 440 nm which can be detected by a standard fluorescence plate reader. Data were normalized to the controls for basal activity (without enzyme) and 100% activity (with enzyme). In the AC50 values were determined from concentration-response data modeled with the standard Hill equation.
# Assay buffer: 50 mM citric acid, 0.005% Tween-20, pH 4.5. (pH 5.9 is an optimal condition for this enzyme assay. This assay in pH 4.5 is used for comparison the inhibitor activities with the human alpha-galactosidase assay)
# 1536-well assay protocol for the coffee bean alpha-galactosidase:
# (1) Add 2 ul/well of enzyme (2 nM final)
# (2) Add 23 nL compounds in DMSO solution. The final titration was 0.7 nM to 77 uM.
# (3) Add 1 ul of substrate (80 uM final)
# (4) Incubate at room temperature for 20 min.
# (5) Add 2 ul stop solution (1M NaOH and 1M Glycine mixture, pH 10)
# (6) Detect the assay plate in a ViewLux plate reader (PerkinElmer) with Ex=365 nm and Em=440nm.
# Keywords: Alpha-galactosidase, Fabry Disease, pharmacological chaperone, chaperone therapy, high throughput screening, alpha-galactosidase inhibitor, MLSMR, MLSCN, NIH Roadmap, qHTS and NCGC
# Chain of Alpha-galactosidase (Coffea arabica) (Q42656 whole entry, looked up): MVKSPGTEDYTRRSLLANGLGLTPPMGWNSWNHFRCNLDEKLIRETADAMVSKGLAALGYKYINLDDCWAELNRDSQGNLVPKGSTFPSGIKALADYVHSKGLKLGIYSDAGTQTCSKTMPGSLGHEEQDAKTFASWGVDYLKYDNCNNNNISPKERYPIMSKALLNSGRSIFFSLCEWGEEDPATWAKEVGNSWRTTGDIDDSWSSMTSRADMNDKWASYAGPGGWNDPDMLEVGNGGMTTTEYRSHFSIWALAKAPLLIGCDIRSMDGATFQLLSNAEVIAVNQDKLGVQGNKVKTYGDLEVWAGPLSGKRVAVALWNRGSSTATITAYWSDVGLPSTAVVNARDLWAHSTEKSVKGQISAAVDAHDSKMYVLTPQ
SMILES,"activity change, negative = inhibition",outcome
CCn1cnc2c(Nc3cccc(Cl)c3)nc(N[C@@H]3CCCC[C@H]3N)nc21,-3.28% (inactive),
Oc1ccc2c3c1O[C@@H]1c4[nH]c5c(c4C[C@@]4(O)[C@@H](C2)N(CC2CC2)CC[C@]314)C[C@]1(O)[C@@H]2Cc3ccc(O)c4c3[C@@]1(CCN2CC1CC1)[C@H]5O4,-7.21% (inactive),
CC(C)C[C@H](NP(=O)(O)O[C@@H]1O[C@@H](C)[C@@H](O)[C@@H](O)[C@H]1O)C(=O)N[C@@H](Cc1c[nH]c2ccccc12)C(=O)O,0.543% (inactive),
C[C@@]12CC[C@H]3[C@@H](CC[C@@H]4C[C@H](O)CC[C@]43C)[C@H]1CC[C@H]2O,-1.13% (inactive),
C[C@]12CC[C@H](O)CC1=CC[C@@H]1[C@H]2CC[C@]2(C)C(=O)CC[C@H]12,1.38% (inactive),
C[C@]12CC[C@H](O)C[C@@H]1CC[C@H]1[C@H]2CC[C@]2(C)[C@H](C(=O)CO)CC[C@@H]12,0.374% (inactive),
C=CCN1CC[C@]23c4c5ccc(O)c4O[C@@H]2/C(=N/NC(=O)c2ccccc2)CC[C@@]3(O)[C@H]1C5,-5.57% (inactive),
C[C@@H](Cc1ccc(O)cc1)NC[C@@H](O)c1cc(O)cc(O)c1,-1.17% (inactive),
C[Se]C[C@@H](N)C(=O)O,2.6% (inactive),
C[C@@]12CC[C@H]3[C@@H](CC=C4C[C@H](OS(=O)(=O)O)CC[C@]43C)[C@H]1CCC2=O,-0.144% (inactive),
C[C@@H]1Cc2cc3c(cc2C(c2ccc(N)cc2)=NN1)OCO3,-8.24% (inactive),
O=C(O)[C@H]1[C@H](C(=O)O)[C@H]2CC[C@@H]1O2,-1.73% (inactive),
CC(C)N[C@@H](C)Cc1ccc(I)cc1,-1.24% (inactive),
CCNC(=O)[C@@H]1O[C@@H](n2cnc3c(N)ncnc32)[C@@H](O)[C@H]1O,0.972% (inactive),
C#CCN[C@@H](C)Cc1ccccc1,1.27% (inactive),
N[C@H](Cc1ccc(N(CCCl)CCCl)cc1)C(=O)O,-1.34% (inactive),
C[N+]1(C)CCc2cc3c(cc2[C@@H]1[C@@H]1OC(=O)c2c1ccc1c2OCO1)OCO3,-1.88% (inactive),
O=C(O)[C@H]1CCN1,-1.22% (inactive),
CCCN1CC[C@@H]2c3cc(O)ccc3CC[C@H]21,-0.445% (inactive),
N[C@H](CCl)C(=O)O,-1.77% (inactive),

SMILES,"activity change, negative = inhibition",outcome
C[C@@H]1O[C@H]1P(=O)(O)O,-2.31% (inactive),
COc1ccc2c(c1O)-c1cccc3c1[C@H](C2)N(C)CC3,1.86% (inactive),
C[C@@]12CC[C@H]3[C@@H](CCC4=C(O)C(=O)CC[C@]43C)[C@H]1CCC2=O,-0.902% (inactive),
COC(=O)[C@H](N)CCCN=C(N)N[N+](=O)[O-],-0.75% (inactive),
CC(=O)[C@@H]1CC[C@H]2[C@H]3CC[C@H]4C[C@@H](O)CC[C@]4(C)[C@@H]3CC[C@]12C,-6.56% (inactive),
NC(=O)CN1C[C@@H](O)CC1=O,3.76% (inactive),
N[C@H](Cn1ccc(=O)[nH]c1=O)C(=O)O,-0.981% (inactive),
COc1cc(C[C@H](C)N)c(OC)cc1I,,inactive
CC(=O)c1c(O)c(C)c(O)c(Cc2c(O)c3c(c(C(=O)/C=C\c4ccccc4)c2O)OC(C)(C)C=C3)c1O,-4.16% (inactive),
COc1ccc2c3c1O[C@@H]1C(=O)CC[C@@]4(O)[C@@H](C2)N(CC2CC2)CC[C@]314,-1.61% (inactive),
NC[C@H](O)c1cc(O)c(O)cc1F,-1.72% (inactive),
COc1ccc2c(c1)[C@]13CCCC[C@@H]1[C@H](C2)NCC3,-3.08% (inactive),
C[N+]1(C)C2CC(OC(=O)C(CO)c3ccccc3)CC1[C@@H]1O[C@H]21 (some centres undefined),,inactive
Nc1ncnc2c1ncn2[C@@H]1O[C@@H](COP(=O)(O)CP(=O)(O)OP(=O)(O)O)[C@H](O)[C@@H]1O,2.07% (inactive),
CO[C@@H]1CC=C2CCN3CCC4=C(CC(=O)OC4)[C@]23C1,2.5% (inactive),
CC(=O)OCC1=C(C(=O)[O-])N2C(=O)[C@@H](NC(=O)CCC[C@@H](N)C(=O)[O-])[C@@H]2SC1.[Zn+2],0.202% (inactive),
COc1cc([C@@H](O)CN)ccc1O,-0.0465% (inactive),
CN1C[C@@H](CS(=O)(=O)N(C)C)C[C@H]2c3cccc4c3c(cn4C)C[C@@H]21,-2.11% (inactive),
CCN(CC)c1ncnc2c1ncn2[C@@H]1O[C@@H](COP(=O)(O)OP(=O)(O)C(Br)(Br)P(=O)(O)O)[C@H](O)[C@@H]1O,2.75% (inactive),
